The record followed here is PubChem BioAssay (NCI).

Compounds without any hit were thinned out: in the full panel of roughly 83,000, 20% have a hit.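 Plates (96-well) were seeded with cells, treated with compound at one concentration, and incubated for 48 hours before percent growth was determined.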 Unmarked numbers belong to inactive results. Calls of active or inactive are those of the source. How the source made its calls: active means growth percent below 10; inactive means the rest.

What all share (test): NCI-60 one-dose screen, 48 h (100 = growth as untreated, 0 = no growth, -100 = all killed)
Common to all, as to details: 10 µM unless noted

The subject of experiment [1] is SK-MEL-2 melanoma.
The subject of experiment [2] is EKVX NSCLC.
The subject of experiment [3] is SN12C renal.
Experiment [4] has as its system UO-31 renal.
Experiment [5] deals with TK-10 renal.
In experiment [6] the test system is ACHN renal.
The test system of experiment [7] is CAKI-1 renal.
The subject of experiment [8] is A498 renal.
The test system of experiment [9] is CCRF-CEM leukemia.
Experiment [10] deals with MOLT-4 leukemia.
Experiment [11] has as its system RPMI-8226 leukemia.
The subject of experiment [12] is OVCAR-8 ovarian.
Experiment [13] relates to OVCAR-5 ovarian.
The subject of experiment [14] is OVCAR-4 ovarian.
The subject of experiment [15] is SK-OV-3 ovarian.
The test system of experiment [16] is IGROV1 ovarian.
In experiment [17] the test system is OVCAR-3 ovarian.
The subject of experiment [18] is HS 578T breast.
Experiment [19] relates to NCI/ADR-RES ovarian.

With `O=S(=O)(O)c1ccc(N/N=C/c2ccccc2Cl)cc1`, the growth in experiment [1] was 102%; in [2] it was 116%; in [3] it was 106%; in [4], 82.7%; in experiment [5], 104%; in experiment [6], 99.6%. Besides, the growth in experiment [7] is 89.8%; in experiment [8] it was 100%; in experiment [9] it was 95.4%; in [10], 103%; in experiment [11] it was 98.7%; in experiment [12] it was 115%. Also, the growth is 104% in [13]; 112% in experiment [14]; 112% in experiment [15]; 101% in experiment [16]; 119% in [17]; 111% in experiment [18]. The growth in experiment [19] is 110%.
As to `CCN(CC)S(=O)(=O)c1cccc(-c2ccc3c(NC(=O)C4CC4)n[nH]c3c2)c1`, the growth was -16.9% [6.25 µM] (active) in experiment [1]; 27.5% [6.25 µM] in [2]; 38.8% [6.25 µM] in experiment [3]; 36% [6.25 µM] in experiment [4]; 35.4% [6.25 µM] in experiment [5]; 27.2% [6.25 µM] in [6]. In addition, the growth in [7] is 37.7% [6.25 µM]; in experiment [8], 9.92% [6.25 µM] (active); in [9], 17.6% [6.25 µM]; in experiment [10], 10.4% [6.25 µM]; in [11] it was 11% [6.25 µM]; in experiment [12], 14.7% [6.25 µM]. Moreover, the growth in experiment [13] was 51.6% [6.25 µM]; in experiment [14] it was 18.7% [6.25 µM]; in experiment [15], 28.6% [6.25 µM]; in [16], 34.7% [6.25 µM]; in [17], 17.3% [6.25 µM]; in [18], 23.8% [6.25 µM]. Moreover, the growth in experiment [19] is 79.7% [6.25 µM].
For `COc1cc(C(=O)c2cc(C)c3[nH]c4ccc(Cl)cc4c3c2C)cc(OC)c1OC`, the growth in experiment [1] was 57.6%; in experiment [2] it was 50.2%; in experiment [3], 17.5%; in experiment [4], 24.6%; in [5], 87.5%; in experiment [6], 24.2%. The growth in experiment [7] was 21%; in [8], -9.44% (active); in [9] it was 17.2%; in [10], 20.7%; in [11], 22.4%; in experiment [12], 28.5%. Also, the growth is 42.3% in experiment [13]; 56.4% in experiment [14]; 45.7% in experiment [15]; 9.24% (active) in [16]; -35.7% (active) in experiment [17]; 43.5% in [18]. For the same molecule, the growth in experiment [19] was 0.863% (active).
Regarding `N#C/C(=C\c1ccc(-c2ccccc2F)o1)c1nc(-c2ccco2)cs1`, the growth in experiment [1] was 96.5%; in experiment [2], 67%; in [3], 96.7%; in [4], 68.8%; in experiment [5], 65.2%; in [6], 90.4%. Moreover, the growth is 56.8% in experiment [7]; 66.9% in experiment [8]; 95% in experiment [9]; 91.9% in [10]; 80.3% in experiment [11]; 94.2% in [12]. In addition, the growth in experiment [13] is 78.2%; in experiment [14], 19.6%; in experiment [15], 92.6%; in experiment [16] it was 59.9%; in experiment [17], 89.6%; in [18], 98.5%. In experiment [19], the growth is 106%.
Turning to `C[C@H]1[C@H]2[C@H]3CC[C@@H]4[C@@]5(C)C/C(=C/c6ccco6)C(=O)C(C)(C)[C@@H]5CC[C@@]4(C)[C@]3(C)CC[C@]23CO[C@]1(C)[C@@H](C(=O)/C=C\c1ccco1)C3`, the growth was 65.6% in [1]; 107% in [2]; 90.4% in experiment [3]; 71.5% in experiment [4]; 103% in experiment [5]; 68.4% in experiment [6]. Moreover, the growth in [7] was 69%; in experiment [8] it was 123%; in [9], 100%; in [10] it was 100%; in experiment [11], 78%; in [12], 98.8%. Moreover, the growth in experiment [13] was 113%; in [14], 90.7%; in [15], 108%; in experiment [16], 101%; in [17], 103%; in experiment [18], 94%. Moreover, the growth in experiment [19] is 108%.
With `O=C(CCc1nnc(CN(c2ccccc2)c2ccccc2)o1)c1nc2ccccc2[nH]1`, the growth in experiment [1] was 88.7%; in experiment [2], 63.4%; in [3] it was 86.9%; in experiment [4], 61.3%; in experiment [5], 117%; in [6] it was 108%. The growth in experiment [7] was 84.1%; in [8], 80.5%; in experiment [9], 77.6%; in experiment [10], 55.7%; in [11] it was 70.7%; in experiment [12] it was 88.3%. Further, the growth in experiment [13] was 108%; in experiment [14] it was 82.9%; in experiment [15], 96.2%; in experiment [16], 74.6%; in experiment [17], 95%; in [18], 92.3%. In addition, the growth in [19] is 91.4%.
For the molecule `CCOC(=O)c1c(/C=C/C(=O)O)nc2ccccc2c1/C=C/c1ccccc1`, the growth in [1] was 47.4%; in [2] it was 61.6%; in experiment [3], 27.1%; in experiment [4] it was 42.5%; in experiment [5], 65.5%; in experiment [6], 43.2%. In addition, the growth in experiment [7] was 62.3%; in experiment [8], 8.83% (active); in [9], 17.1%; in [10], 25.5%; in [11] it was 10.9%; in experiment [12], 31.2%. The growth in experiment [13] was 57.4%; in experiment [14] it was 60.5%; in [15], 93.6%; in experiment [16], 52.1%; in [17], 13.3%; in experiment [18] it was 18.7%. Moreover, the growth in experiment [19] is 32.7%.
